STK33 kin inh: inhibitors of human STK33 kinase. Q9BYT3. ADP-Glo luminescence, MBP substrate. inhibition, % at 12.5 µM. 27,000 tested, 0.44% active. AID 2322; in the data active means inhibition above about 20%; inconclusive means no clear call, values can overlap the other calls
Target sequence (Q9BYT3 whole entry, looked up): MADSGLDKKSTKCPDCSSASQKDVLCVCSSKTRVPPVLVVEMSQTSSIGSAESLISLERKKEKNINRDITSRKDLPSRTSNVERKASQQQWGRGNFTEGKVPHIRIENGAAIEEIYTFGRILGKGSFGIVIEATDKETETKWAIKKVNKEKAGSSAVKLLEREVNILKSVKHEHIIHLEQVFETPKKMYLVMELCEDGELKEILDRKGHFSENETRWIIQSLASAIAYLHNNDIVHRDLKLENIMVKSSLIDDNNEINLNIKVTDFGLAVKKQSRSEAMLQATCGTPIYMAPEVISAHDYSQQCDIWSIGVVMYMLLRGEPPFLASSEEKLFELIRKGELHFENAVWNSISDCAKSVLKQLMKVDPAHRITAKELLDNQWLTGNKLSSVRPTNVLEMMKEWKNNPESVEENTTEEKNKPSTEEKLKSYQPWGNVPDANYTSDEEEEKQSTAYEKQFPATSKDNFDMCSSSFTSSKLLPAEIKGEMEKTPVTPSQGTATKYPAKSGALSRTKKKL
NOMO-1 viab: STK33 inhibitor candidate reducing NOMO-1 cell viability; 37,000 tested, 7.5% active; AID 2330; NOMO-1 AML viability, CellTiter-Glo luminescence, 72 h; inhibition, % (concentration not given with the values); in the data active means inhibition above about 80%; inconclusive means no clear call, values can overlap the other calls
PD-1 reversal: reversal of PD-1 mediated T-cell inhibition; primary human CD4 T cells, PD-L1 beads, CellTiter-Glo 96 h; activation, % (no concentration beside the values); 29,000 tested, under 10 active; call rule not given here
Hits are given with their value; – = inactive; ? = inconclusive; · = not tested or not shown. Shown is part of a subset that was picked to be rich in hits.

SMILES | STK33 kin inh | NOMO-1 viab | PD-1 reversal
CSc1c(C#N)c(-c2cccs2)nn1CNC(=O)Nc1ccccc1C(F)(F)F | · | – | –
O=c1c2ccccc2nnn1CN1CCCCC1 | – | – | –
C[C@H]1CN([C@@H](C)CO)C(=O)c2cccc(NS(=O)(=O)c3ccc(F)cc3)c2O[C@@H]1CN(C)Cc1ccc(-c2ccccc2)cc1 | · | – | –
CC(Oc1ccc(F)cc1)C(=O)Nc1sc2c(c1C(N)=O)CCCC2 (centres undefined) | – | 89 | –
Cc1cc(C(F)(F)F)nc(SCC(=O)Nc2cc(C(F)(F)F)ccc2Cl)n1 | – | – | –
CC(C)c1ccc(C2C(C#N)=C(N)C(C#N)(C#N)C3=CCN(C)CC32)cc1 (centres undefined) | · | 105 | –
CCOC(=O)c1c(NC(=O)c2nn(CC)cc2Br)c(C#N)nn1-c1ccccc1 | ? | – | –
C[C@H]1CN([C@@H](C)CO)C(=O)c2cccc(NC(=O)NC3CCCCC3)c2O[C@@H]1CN(C)S(=O)(=O)c1ccc(Cl)cc1 | · | – | –
O=C(NC(=S)NCc1cccnc1)c1ccc(-c2cccc(Cl)c2Cl)o1 | – | – | –
Cc1sc2ncn(CC(=O)Nc3c(C(C)C)cccc3C(C)C)c(=O)c2c1C | – | ? | –
Cc1cc(OCC(=O)Nc2ccccc2C(=O)O)cc(C)c1Cl | – | – | ·
O=C(/C=C/c1ccccc1)OC[C@H]1O[C@@H](O[C@@H]2CC(C(=O)O)=C[C@@H](O)[C@H]2O)[C@H](O)[C@@H](O)[C@@H]1O | – | · | ·
CCCCn1c(Br)nc2c1c(=O)[nH]c(=O)n2C | · | – | –
Cc1ccc(C(=O)c2oc3ccccc3c2NC(=O)c2cc3ccccc3oc2=O)cc1F | – | 112 | –
O=c1c2c3c(sc2[nH]c(=S)n1Cc1ccccc1)CCC3 | · | – | –
C[C@H](CO)N1C[C@H](C)[C@@H](CN(C)Cc2ccc(Cl)c(Cl)c2)Oc2c(NC(=O)Nc3ccc(C(F)(F)F)cc3)cccc2C1=O | · | 108.6 | –
CCc1ccc(Nc2nc3ccccc3nc2NS(=O)(=O)c2ccc(C)cc2)cc1 | · | – | –
COc1ccc(-c2nnc(SCC(=O)Nc3cccc(SC)c3)o2)cc1 | – | – | –
C[C@@H]1CN([C@H](C)CO)C(=O)c2cccc(NC(=O)NC3CCCCC3)c2O[C@@H]1CN(C)Cc1ccc(Oc2ccccc2)cc1 | · | – | –
CC(CNc1ccccc1)C(=Nc1ccccc1)Nc1ccccc1 (centres undefined) | – | 118.9 | –
COC(=O)c1cc(OC)c(OC)cc1NC(=O)C(C)Oc1ccc(C(C)(C)C)cc1 (centres undefined) | – | ? | –
C[C@H]1CN([C@@H](C)CO)C(=O)Cc2cc(NC(=O)CCCCCC(=O)Nc3ccccc3N)ccc2O[C@H]1CN(C)Cc1ccc(Oc2ccccc2)cc1 | · | 139.9 | –
Nc1cc(=O)[nH]c(SCC(=O)NCc2ccco2)n1 | – | – | ·
COC(=O)c1cccc(COC(=O)c2ccc(NC(=O)c3ccccc3)cc2)c1 | – | – | –
COc1cc(OC)cc(-c2nnc(SCC(=O)Nc3ccc(I)cc3)o2)c1 | – | 90 | –
SMILES | STK33 kin inh | NOMO-1 viab | PD-1 reversal
COC(=O)c1ccccc1NC(=O)COc1ccc(C)cc1C | – | – | –
CCOC(=O)c1c(NC(=O)C(C)Oc2ccccc2C)sc2c1CCCC2 (centres undefined) | – | – | ·
CCOC(=O)c1c(-c2ccccc2)oc2ccc(O)c(CSCC(=O)Nc3ccccc3)c12 | · | 126 | –
COC(=O)c1cccc(NC(=O)COc2ccc([N+](=O)[O-])cc2)c1 | – | – | ·
C[C@@H]1CN([C@@H](C)CO)C(=O)c2cccc(NC(=O)CCCCCC(=O)Nc3ccccc3N)c2O[C@H]1CN(C)CC1CCCCC1 | · | 138 | –
Cc1cc(C)cc(CC(C)CC(=O)Nc2ccccc2I)c1 (centres undefined) | · | – | –
COC(=O)c1ccc(NC(=O)CSc2nnnn2C2CC3CCC2C3)cc1 (centres undefined) | – | – | ·
Cc1cc(=O)c2c(O)c3c(cc2o1)OC(C(C)(C)OC1OC(CO)C(O)C(O)C1O)C3 (centres undefined) | – | – | –
OC1(/C=C/CN2CCCCC2)CCCCC1 | · | – | –
Cc1ccc(S(=O)(=O)Nc2ccc3c(c2)C(=O)N([C@H](C)CO)C[C@H](C)[C@H](CN(C)S(=O)(=O)c2ccc(C)cc2)OCCCC[C@@H](C)O3)cc1 | – | 95 | –
COc1cc(CC(CO)C(CO)Cc2ccc(O)c(OC)c2)ccc1O (centres undefined) | – | – | –
CCn1c(=S)[nH]c2ccccc2c1=O | – | – | –
C[C@H]1CN([C@@H](C)CO)C(=O)Cc2cc(NC(=O)Nc3ccccc3)ccc2O[C@@H]1CN(C)Cc1ccc(Oc2ccccc2)cc1 | – | – | –
C=C(CO)C(=O)O[C@H]1CC(=C)[C@@H]2CC(=O)[C@H](C)[C@@H]2[C@H]2OC(=O)C(=C)[C@@H]21 | – | 107 | –
CCN1C(=O)/C(=C2\SC(=S)N(c3ccc(OC)cc3)C2=O)c2ccccc21 | · | – | –
Cc1c(Cl)cccc1N(CC(=O)Nc1cc(Cl)cc(Cl)c1)S(C)(=O)=O | – | – | –
CC(CCC(=O)Nc1ccccc1)C(=O)O (centres undefined) | – | – | –
C[C@@H]1CN([C@@H](C)CO)C(=O)c2cccc(NC(=O)Nc3ccc(F)cc3)c2O[C@H]1CN(C)S(=O)(=O)c1ccc(Cl)cc1 | · | – | ·
Cn1c(=S)[nH]c2sc3c(c2c1=O)CCC(C(C)(C)C)C3 (centres undefined) | · | 123 | –
C[C@H](CO)N1C[C@H](C)[C@@H](CN(C)CC2CCCCC2)Oc2ccc(NC(=O)Nc3ccc(C(F)(F)F)cc3)cc2C1=O | · | 127 | –
C[C@@H]1C[C@@H](O)C2[C@@](C)(CO)CCC[C@]2(C)[C@@]1(O)CCc1ccoc1 (some centres undefined) | – | – | –
Cc1ccc(S(=O)(=O)Nc2cccc3c2O[C@@H](CN(C)C(=O)NC2CCCCC2)[C@@H](C)CN([C@H](C)CO)C3=O)cc1 | · | 100 | –
CCCCC[C@H](CC(=O)NO)C(=O)N[C@H](C(=O)N1CCC[C@H]1CO)C(C)C | – | 106.9 | ·
C[C@H](CO)N1C[C@H](C)[C@H](CN(C)Cc2ccc(-c3ccccc3)cc2)Oc2ccc(NC(=O)Nc3ccc(F)cc3)cc2C1=O | – | 104 | –
O=C(CS(=O)c1ccc(C(F)(F)F)cc1[N+](=O)[O-])Oc1ccc(Cl)cc1 (centres undefined) | – | 110 | –

Assay outcomes as filed in PubChem.
